# Measurements from PubChem BioAssay.
# Experiment: binders of probe aFGF2 on microarray, primary screen, stem cell growth factor project, biochemical, small-molecule microarray, fluorescence 635/667 (AID 1067);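 note: measures binding of biotinylated aFGF2 protein to printed compounds on slides; z-score merges feature fluorescence and signal-to-noise across triplicate slides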
# Settings: higher = more signal
row,SMILES,composite z-score
1,COc1ccc(NC(=O)O[C@H]2[C@H](OC(=O)c3cc4ccccc4[nH]3)[C@@H](OC(=O)c3cc4ccccc4[nH]3)[C@@H](OC)O[C@@H]2CO)cc1,0.0014
2,C=C(CCCC)C(=O)CC[C@H](OC(=O)c1cccnc1)c1ccc(OCCO)cc1,-0.116
3,C=CCN1C(=O)[C@]2(Cc3ccccc3)N=C(c3ccc(OCCCO)cc3)O[C@@H]2c2ccccc21,-0.0119
4,CC(=O)NCCCC[C@@H]1NC(=O)[C@H]2C[C@@H](C(=O)NCCCCCNC(=O)CS)[C@@H](c3ccc(O)cc3)N2C1=O,-0.0358
5,C=CCC(OC(C)=O)[C@@H]1[C@@H](N(Cc2cc3ccccc3o2)C(=O)Cc2ccc(OC)cc2)c2cc(OCCCO)ccc2N1C(=O)c1ccc2ccccc2c1 (stereo not given in full),-0.062
6,CC(c1ccccc1)C(O)C1C=CC2C(=O)N(c3ccccc3)C(=O)C2N1Nc1ccccc1 (stereo not given),0.0878
7,COc1ccc([C@H]2C[C@H]3C(Br)=C[C@@]2(CO)C(=O)[C@]32CO2)cc1,-0.0563
8,COCCOC(=O)N1C(=O)[C@@]2(c3cc(C#CCCO)ccc31)[C@H](c1ccc(OCCO)cc1)N1[C@H](c3ccccc3)[C@H](c3ccccc3)OC(=O)[C@H]1[C@@H]2C(N)=O,-0.0182
9,CCCCN1CC=CC23O[C@@H]4/C=C\CCCOC(=O)C4[C@H]2C(=O)N(CCCCCO)[C@@H]3C1=O (stereo not given in full),-0.0985
10,NCCCCCCNC(=O)[C@H]1C[C@H]2C(=O)N[C@@H](Cc3ccccc3)C(=O)N2[C@H]1c1cccc(OCCO)c1,0.0227
11,COc1ccc([Si](C)(C)[C@@H]2[C@@H](CCn3cc(CCO)nn3)O[C@]3(C(=O)N(Cc4cccc(N5C(=O)c6cccc7cccc5c67)c4)c4ccccc43)[C@H]2C)cc1,-0.103
12,CC(=O)Nc1cc(Br)ccc1C(=O)NCc1ccccc1,0.0213
13,CCCCCN1CC=CC23O[C@@H]4C=CCOC(=O)[C@@H]4[C@H]2C(=O)N(C(C)CO)[C@@H]3C1=O (stereo not given in full),-0.195
14,CCOC(=O)C1=C[C@@H](C(C)C)N(S(=O)(=O)c2ccc(C)cc2)[C@H]1c1ccccc1F,-0.0924
15,CS(=O)(=O)CCOC(=O)C1=CC(CCCO)=CC(C2CC2)N(Cc2cc3c(cc2Br)OCO3)C=C1C(=O)OCCS(C)(=O)=O (stereo not given),-0.0752
16,Cc1c(NC(=O)/C(C#N)=C/c2cccc([N+](=O)[O-])c2)c(=O)n(-c2ccccc2)n1C,-0.112
17,C=CCN1Cc2ccccc2[C@@H]2OC(c3ccc(OCCCO)cc3)=N[C@]2(CCS(=O)(=O)c2ccccc2)C1=O,-0.04
18,C=CCNC(=O)[C@@H]1[C@H]2C(=O)O[C@H](c3ccccc3)[C@H](c3ccccc3)N2[C@H](c2ccc(OCCO)cc2)[C@@]12C(=O)N(C(=O)OCCOC)c1ccc(C#CCC(C(=O)OC)C(=O)OC)cc12,0.0408

row,SMILES,composite z-score
1,CN1C(=O)C2C=CC(C(O)C=Cc3ccc([N+](=O)[O-])cc3)N(Nc3ccccc3)C2C1=O (stereo not given),0.0411
2,COCCOC(=O)N1C(=O)[C@@]2(c3cc(C#CC4=CCCCC4)ccc31)[C@H](c1ccc(OCCO)cc1)N1[C@H](c3ccccc3)[C@H](c3ccccc3)OC(=O)[C@H]1[C@@H]2C(=O)N1CCc2cc(OC)c(OC)cc2C1,-0.0242
3,CC(C)CN1C(=O)[C@@]2(c3ccc([N+](=O)[O-])cc3)CC(=O)N(C3CCCCC3)[C@@H]2c2ccc(CO)cc21,-0.0954
4,C#CCN1[C@H](/C=C/C2CC2)[C@H](Cc2ccccc2)OC(=O)[C@@H]1Cc1ccccc1,-0.144
5,COc1ccccc1CN1C(=O)c2ccccc2[C@@]2(Cc3ccccc3N(CCCN(C)C)C2=O)[C@@H]1c1ccc(CO)cc1,-0.0396
6,COC(=O)[C@@]1(CCC(=O)OC(C)(C)C)N=C(c2ccc(OCCCO)cc2)O[C@H]1c1ccccc1,-0.024
7,O=C(O)[C@@]1(CCS(=O)(=O)c2ccccc2)N=C(c2ccc(OCCCO)cc2)O[C@H]1c1ccccc1,0.0654
8,C=CCN(Cc1ccccc1)C(=O)C(c1cccs1)N(C(=O)/C=C\C(=O)O)c1ccc(CCOCCO)cc1 (stereo not given),-0.176
9,CC(C)NC(=O)[C@@H]1c2ccccc2C(=O)N(C(C)C)[C@H]1c1ccc(CO)cc1,-0.0064
10,C=CCC(OC(C)=O)[C@@H]1[C@@H](N(Cc2ccc(-c3cccc(C(F)(F)F)c3)o2)C(=O)c2cccc3ccccc23)c2cc(OCCCO)ccc2N1C(=O)Cc1ccc2ccccc2c1 (stereo not given in full),-0.152
11,COc1ccc([Si](C)(C)[C@@H]2[C@@H](CCn3cc([C@H](O)c4ccccc4)nn3)O[C@]3(C(=O)N(Cc4cccc(N5CCC5=O)c4)c4ccccc43)[C@H]2C)cc1,-0.116
12,O=C(NCCN1CCOCC1)[C@@H]1c2ccccc2C(=O)N(Cc2cc(C(F)(F)F)cc(C(F)(F)F)c2)[C@H]1c1ccc(CO)cc1,-0.116
13,C=C(CCCC)/C(=C/C[C@H](OC(C)=O)c1ccccc1OCCO)c1cnc2ccccc2c1,-0.115
14,COC(=O)[C@@]1(Cc2ccc(OC)cc2)[C@H]2c3cc(C(=O)N4CCCC4)n(CCc4ccc(O)c(O)c4)c3C[C@H]2CN1C(=O)c1ccccc1,0.0215
15,Cc1ccc(S[C@]2(C(=O)NCC(C)C)CC(=O)N(Cc3cc(C(F)(F)F)cc(C(F)(F)F)c3)[C@@H]2c2ccc(CO)cc2)cc1,0.047
16,O=C(NC1CC1)[C@@H]1c2ccccc2C(=O)N(C2Cc3ccccc3C2)[C@H]1c1ccc(CO)cc1,-0.0618
17,O=C1OCCC=C[C@H]2OC34C=CCN(CCN5CCOCC5)C(=O)[C@H]3N(CCCCCO)C(=O)[C@@H]4C12 (stereo not given in full),-0.203
